# Data published in PubChem BioAssay (NCATS).
# “And” between values parts separate entries of the source, which are not always exact repeats. Identical values can stand only once. Results filed as inconclusive are left out. The source made the active and inactive calls. Unless noted, calls follow the shape of the dose curve; as a rule, active = well fitted curve in the direction sought with a large enough effect; inconclusive = small, poorly fitted or top-dose-only effect, or another doubt; inactive = no such curve, though single readings can be large; an effect the other way counts as inactive or inconclusive. Non-standard residues stand in square brackets, D forms with d. Residues, ends and D or L forms follow the SMILES beside them. *: point of attachment. Nva = CCC[C@H](N)C(=O)O; Cbz = O=C(OCc1ccccc1)*
# Legend:
# [1] = Primary qHTS for inhibitors of nuclear receptor binding SET domain protein 2 (NSD2) in an isogenic RCH-ACV NSD2 p.E1099K mutant (9B) (AID 1645876); also: nearly all actives have a fitted effect of over 70% in size; also: potency is read from the fitted curve at half-maximal effect
# [2] = Primary qHTS for inhibitors of nuclear receptor binding SET domain protein 2 (NSD2) in an RCH-ACV wild type WT cells (2C) (AID 1645877); also: nearly all actives have a fitted effect of over 70% in size; also: potency is read from the fitted curve at half-maximal effect
# [3] = NCATS anti-infectives library activity on the primary C. elegans qHTS viability assay (AID 1745855; calls by dose curve; also: potency is read from the fitted curve at half-maximal effect)
# Outline: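 Viability is taken from GFP fluorescence of PE254-GFP-FLuc C. elegans imaged by laser cytometry over 7 days. Ten L1 worms per well grow at 21 °C on TOP10 E. coli capsules with titrated compound; levamisole marks toxicity.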
# [4] = Viability counterscreen for antagonist of constitutive androstane receptor (CAR) against the NCATS DSHEA and TCM libraries (AID 1794837);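 also: compound exposure lasted 24 h before viability reading; 0% is about no effect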
# Outline: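 HepG2-CYP2B6-hCAR cells, 2,500/well, were exposed 24 hr at 37C to substances together with 48 uM CITCO (final). Viability was read as CellTiter-Fluor fluorescence (Ex/Em 405/540 nm) after 1 hr.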
# [5] = Viability counterscreen for agonist of constitutive androstane receptor (CAR) against the NCATS DSHEA and TCM libraries (AID 1794838);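 also: HepG2 cells with CYP2B6 reporter and hCAR plus 0.75 µM PK11195 antagonist; 0% is about no effect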
# Outline: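 HepG2-CYP2B6-hCAR cells (2,500/well) treated 24 h at 37C with compounds plus 0.75 uM PK11195; viability read by CellTiter-Fluor fluorescence, Ex/Em 405/540 nm.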
# [6] = target: Catechol O-methyltransferase (Homo sapiens) (UniProt P21964); test: Confirmatory Screen for Target Class Profiling of Small Molecule Inhibitors of Methyltransferases (AID 1745852; calls by dose curve; also: potency is read from the fitted curve at half-maximal effect; as to activity change, negative = inhibition: % is scaled to controls: 0 for no effect and ±100 for the full control effect); settings: MTase-Glo luminescence, SAH detection, recombinant enzyme; measured here: COMT max response; stronger effect = lower value
# [7] = target: Guanidinoacetate N-methyltransferase (Homo sapiens) (UniProt Q14353); test: as above; settings: activity change, negative = inhibition: at 57.3 µM (top of the series)
# [8] = target: Nicotinamide N-methyltransferase (Homo sapiens) (UniProt P40261); test: as above; settings: MTase-Glo luminescence, SAH detection, recombinant enzyme; measured here: NNMT max response; stronger effect = lower value
# [9] = target: Phenylethanolamine N-methyltransferase (Homo sapiens) (UniProt P11086); test: as above; settings: MTase-Glo luminescence, SAH detection, recombinant enzyme; measured here: PNMT max response; stronger effect = lower value
# Sequence of Phenylethanolamine N-methyltransferase (Homo sapiens) (P11086 whole entry, looked up): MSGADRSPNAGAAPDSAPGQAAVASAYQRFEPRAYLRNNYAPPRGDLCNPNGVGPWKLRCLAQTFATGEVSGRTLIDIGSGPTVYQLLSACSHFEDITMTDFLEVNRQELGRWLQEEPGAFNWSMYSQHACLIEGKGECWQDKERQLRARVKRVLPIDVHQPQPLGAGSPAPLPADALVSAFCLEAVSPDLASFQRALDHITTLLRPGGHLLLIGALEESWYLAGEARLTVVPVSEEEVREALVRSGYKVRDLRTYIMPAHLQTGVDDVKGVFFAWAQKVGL
# Sequence of Catechol O-methyltransferase (Homo sapiens) (P21964 whole entry, looked up): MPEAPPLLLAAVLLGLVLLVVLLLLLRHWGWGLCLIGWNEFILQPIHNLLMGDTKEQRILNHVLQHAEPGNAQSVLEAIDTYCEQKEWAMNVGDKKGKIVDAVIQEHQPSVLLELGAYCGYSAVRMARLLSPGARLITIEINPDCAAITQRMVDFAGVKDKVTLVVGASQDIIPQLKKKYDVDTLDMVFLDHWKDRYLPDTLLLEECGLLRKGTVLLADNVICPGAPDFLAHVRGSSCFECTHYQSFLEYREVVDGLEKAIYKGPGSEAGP
# Sequence of Nicotinamide N-methyltransferase (Homo sapiens) (P40261 whole entry, looked up): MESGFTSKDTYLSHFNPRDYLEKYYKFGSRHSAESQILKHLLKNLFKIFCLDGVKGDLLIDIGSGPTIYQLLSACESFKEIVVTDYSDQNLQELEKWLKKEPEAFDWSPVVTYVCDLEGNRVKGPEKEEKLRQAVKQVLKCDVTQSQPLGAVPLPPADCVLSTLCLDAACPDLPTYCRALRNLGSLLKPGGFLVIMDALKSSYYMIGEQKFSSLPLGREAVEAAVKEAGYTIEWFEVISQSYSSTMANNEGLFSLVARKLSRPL
smiles,measurement,setting,value
CC(=O)NC(CS)C(=O)O (stereo not given),Potency,[1],inactive
same,Potency,[2],inactive
N#Cc1c(NC(=O)c2cccc3ccccc23)sc2c1CCCC2,Potency,[1],0.263 µM (active)
same,Potency,[2],263 nM (active)
C=C(C)[C@@H]1CC[C@]2(C)CC[C@]3(C)[C@H](CC[C@@H]4[C@@]5(C)CC[C@H](O)C(C)(C)[C@H]5CC[C@]43C)[C@@H]12,Potency,[1],inactive
same,Potency,[2],inactive
CCc1c(O)cc(O)c(C(=O)c2ccc(OCCN3CCOCC3)c(OC)c2)c1CC(=O)N(CCOC)CCOC,Potency,[1],0.372 µM (active)
same,Potency,[2],148 nM (active)
C[C@@H]1C(=O)O[C@H]2CC34[C@H]5C[C@@H](C(C)(C)C)C36[C@H](OC(=O)[C@@H]6O)O[C@@]4(C(=O)O5)[C@]21O (stereo not given in full),Potency,[1],inactive
same,Potency,[2],inactive
O=C1CSC(=O)N1C(CCc1ccncc1)COc1ccc(-c2cccc([N+](=O)[O-])c2)cc1 (stereo not given),Potency,[1],14.8 µM (active)
same,Potency,[2],11800 nM (active)
CCn1c(=O)c2c(nc(C=Cc3ccc(OC)c(OC)c3)n2C)n(CC)c1=O,Potency,[1],inactive
same,Potency,[2],inactive
CCC[C@@H](C=O)NC(=O)[C@H](CC(C)C)NC(=O)[C@H](CC(C)C)NC(=O)OCc1ccccc1 (Cbz-Leu-Leu-[Nva]-aldehyde),Potency,[1],2.09 µM (active)
same,Potency,[2],1050 nM (active)
c1cncc(CN2CCC(n3ncc4c(N5CCOCC5)nc(-c5ccc6[nH]ccc6c5)nc43)CC2)c1,Potency,[1],916 nM (active) and 833 nM (active)
same,Potency,[2],1.15 µM (active) and 1.05 µM (active)
CN(C)c1ccc(C(=O)NCCCCCCC(=O)NO)cc1,Potency,[1],0.525 µM (active)
same,Potency,[2],934 nM (active)
same,Potency,[3],inactive
C[C@@]12C[C@@]3(O)O[C@@H](O1)[C@]1(COC(=O)c4ccccc4)[C@@H]3C[C@@]12O[C@@H]1O[C@H](CO)[C@@H](O)[C@H](O)[C@@H]1O,outcome,[4],inactive
same,outcome,[5],inactive
COc1cc2c(Nc3ccc(Cl)c(Cl)c3F)ncnc2cc1OCC1C[C@@H]2CN(C)C[C@H]2C1,activity,[6],-71.6%
same,Potency,[7],21500 nM (active)
same,activity,[8],-56.2%
same,activity,[9],-68.7%
CCOC(=O)[C@@H](N)Cc1ccc(-c2cc(O[C@H](c3ccc(Cl)cc3-n3ccc(C)n3)C(F)(F)F)nc(N)n2)cc1,Potency,[2],23500 nM (active)
same,activity,[6],-0.461%
same,"activity change, negative = inhibition",[7],0%
same,activity,[8],-31.8%
same,activity,[9],-6.64%
CN1CCc2c(c3ccccc3n2Cc2ccc(C(=O)NO)cc2)C1,Potency,[1],16.3 µM (active) and 18.6 µM (active)
same,Potency,[2],11.5 µM (active) and 16.6 µM (active)
same,activity,[6],0%
same,"activity change, negative = inhibition",[7],-3.04%
same,activity,[8],-7.28%
same,activity,[9],-22.2%
Cc1cncc2cccc(S(=O)(=O)N3CCCN(C(=O)CN)C[C@@H]3C)c12,Potency,[2],1450 nM (active)
CCN(C(=O)c1c(O)c2c(Cl)cccc2n(C)c1=O)c1ccccc1,Potency,[2],inactive
COC(=O)[C@H](CCCN=C(N)N)NS(=O)(=O)c1ccc(C)cc1,Potency,[1],inactive
same,Potency,[2],inactive
CNC(=O)Nc1ccc(-c2nc(N3CC4CCC(C3)O4)c3cnn(C4CCC5(CC4)OCCO5)c3n2)cc1,Potency,[1],0.0742 µM (active)
same,Potency,[2],118 nM (active)
Cn1cc(-c2cnn3c(N)c(Br)c([C@H]4CCCNC4)nc23)cn1,activity,[6],-1.78%
same,"activity change, negative = inhibition",[7],2.57%
same,activity,[8],-6.14%
same,activity,[9],-78.4%
O=[N+]([O-])c1cn2c(n1)OC[C@@H](OCc1ccc(OC(F)(F)F)cc1)C2,Potency,[1],inactive
same,Potency,[2],inactive
C[C@H]1COc2c(N3CCN(C)CC3)c(F)cc3c(=O)c(C(=O)O)cn1c23,Potency,[2],inactive
OCCNC1CCCc2c1[nH]c1ccc(-c3ccccc3)cc21 (stereo not given),Potency,[1],11.8 µM (active)
same,Potency,[2],11800 nM (active)
CC(C)C[C@H](NC(=O)[C@@H](NC(=O)c1cccc(-c2ccccc2)n1)[C@@H](C)O)B(O)O,Potency,[1],29 nM (active) and 32.3 nM (active)
same,Potency,[2],18.3 nM (active) and 22.9 nM (active)
same,Potency,[3],2050 nM (active)
Cc1cc(O)c2c(c1)C(=O)c1cccc(O)c1C2=O,Potency,[1],inactive
same,Potency,[2],inactive
same,Potency,[3],inactive
C#Cc1cccc(Nc2ncnc3cc(OCCOC)c(OCCO)cc23)c1,Potency,[1],14.8 µM (active)
same,Potency,[2],13200 nM (active)
c1cc(N[C@@H]2CCNC2)nc(-c2cnc3ccc(-c4cn[nH]c4)cn23)c1,Potency,[1],2.63 µM (active)
same,Potency,[2],934 nM (active)
same,activity,[6],-4.23%
same,Potency,[7],inactive
same,activity,[8],-7.42%
same,activity,[9],-12.3%
CC(C)C[C@@H](C=O)NC(=O)[C@H](CC(C)C)NC(=O)[C@H](CC(C)C)NC(=O)OCc1ccccc1 (Cbz-Leu-Leu-Leu-aldehyde),Potency,[1],1.05 µM (active)
same,Potency,[2],934 nM (active)
same,Potency,[3],inactive
